Source: PubChem (Broad Institute)
aSyn UTR act: Activators via SNCA 5'UTR binding, MLPCN; 300,000 compounds, 7.1% hits; alpha-synuclein 5'UTR reporter, activators screen; AID 1814, 2009; activity score, % (tested at 7.5 µM), hits read low; in the data active = activity score below about -60%
Numbers without * were called inactive. Only a sample is shown.

SMILES	aSyn UTR act
Cc1cc(OCC(=O)N2CCCCCC2)ccc1[N+](=O)[O-]	-147.9*
O=C(Nc1cccc(C(=O)O)c1)Nc1ccc2c(c1)OCO2	99.4
O=C(CCl)Nc1cc(SCC(O)CO)cc([N+](=O)[O-])c1 (configuration not stated)	110.0
Nc1c(C(=O)Nc2cccc(Cl)c2Cl)sc2nc(-c3cccnc3)ccc12	-61.9*
COc1ccc(-n2c(/C=C3\C(=O)N(C)c4ccccc43)nc3ccccc3c2=O)cc1	-107.3*
O=C(NC1=NCCS1)c1sc2cc(F)ccc2c1Cl	-191.0*
Cc1cc(C)c(S(=O)(=O)Nc2ccc3c4c(cccc24)CC3)c(C)c1	106.0
N#Cc1c(N)n(C2CCCCC2)c2nc3ccccc3nc12	62.2
CC(C)(C)C1CCC(=O)N(CCSc2ccccc2)CC1 (configuration not stated)	-145.0*
CN(C)C(=O)c1cc(C(=O)c2ccc(C(F)(F)F)cc2F)c[nH]1	-68.2*
CC(=O)Nc1ccc(N=Cc2ccc(OCc3ccccc3)cc2)cc1	-129.5*
CCCOc1ccc(-c2c(=O)n(OCC(=O)OCC)c3ccccc3[n+]2[O-])cc1	-87.6*
CCc1nnc(NC(=O)c2cccc(NC(=O)C(C)C)c2)s1	-81.3*
COc1ccc(/C=C2\OC(=O)c3c(OC)cccc32)cc1OC	-200.2*
Brc1ccc(Sc2cnc3ccccc3n2)cc1	-77.1*
CNC(=O)c1cc(C(=O)c2ccc(Cl)cc2)c[nH]1	-63.9*
CCCc1nnc(NC(=S)Nc2ccccc2)s1	-126.6*
COCCn1cnnc1SCC(=O)Nc1ccccc1C(=O)Nc1ccc2c(c1)OCO2	-69.9*
CNC(=O)c1ccc(-c2ccc(OC)cc2)s1	-151.1*
O=S(=O)(c1ccc(Cl)s1)N1CCCc2cccc(O)c21	-125.4*
O=C(NNc1ncnc2ccccc12)c1cccc(Cl)c1	-84.0*
COCCNC(=O)c1ccc2c3n(nc2c1)-c1ccccc1CO3	-108.0*
COC(=O)c1cc(-c2c(C)nn(-c3ccccc3)c2C)n[nH]1	-87.4*
CCCCc1nc2cc(C(=O)N3CCCC3)ccc2o1	-89.7*
Cc1ccc(OCc2cc(C(=O)N(CCO)Cc3cccs3)no2)cc1C	-81.5*
SMILES	aSyn UTR act
O=[N+]([O-])c1cccc(-c2nnc(-c3ccccc3F)o2)c1	-161.5*
O=C(Nc1ccc(Oc2cccnc2)cc1)c1ccccc1F	-114.7*
CCC(Sc1nnnn1C)C(=O)Nc1ccc(C(C)=O)cc1 (configuration not stated)	-73.4*
Cn1cc(Cl)c(C(=O)Nc2nccs2)n1	-71.7*
Cc1ccc(OCc2cc(C(=O)N3CCN(c4ccccc4)CC3)no2)cc1C	-155.3*
Cc1cccc(OCCCC(=O)Nc2ccc(N(C)C)cc2)c1	-88.5*
CC(C)(C)c1cc(NC(=O)c2cc(F)c(F)c(F)c2F)no1	-62.6*
O=C(c1cnn2c1NC(c1ccco1)CC2C(F)(F)F)N1CCN(c2cccc(Cl)c2)CC1 (configuration not stated)	-70.7*
Cc1cnc(C(=O)NCCc2ccc(Cl)cc2)cn1	-114.3*
CCCOc1ccc(C(=O)NNC(=S)NC(=O)c2ccco2)cc1	51.5
O=C(Nc1nnc(-c2ccccc2F)s1)Nc1ccccc1F	-154.8*
CN(C)Cc1c(C(=O)N/N=C/c2ccccc2OCc2c(F)cccc2Cl)nnn1-c1nonc1N	-71.7*
Cc1ccc2oc(-c3ccco3)nc2c1	-137.0*
CC(C)c1ccc(N=C2NN=C(c3cccs3)CS2)cc1	-145.3*
Cn1cc(Br)c(C(=O)Nc2ncc(Br)s2)n1	-146.9*
COc1ccc(NC(=O)/C=C/c2ccccc2)cn1	-116.1*
O=C(NC1CCCCCCC1)c1ccc(F)cc1	-197.0*
O=C(CCN1CCN(c2ccccc2)CC1)N/N=C/c1ccccc1O	70.6
COc1ccc(-n2cccc2/C=C2/NC(=O)N(c3cccc(Cl)c3)C2=O)cc1	-143.2*
O=C(Nc1ccccn1)c1sc2cc([N+](=O)[O-])ccc2c1Cl	-160.9*
O=C(NC12CC3CC(CC(C3)C1)C2)c1ccc(-c2ccc(Cl)cc2)o1	-251.5*
COC(=O)c1ccc(CN2C(=O)NC3(CCC(C)CC3)C2=O)cc1 (configuration not stated)	-70.0*
CC1CCCC(C)N1C(=O)c1cc(-c2ccc(Cl)c(Cl)c2)on1 (configuration not stated)	-173.5*
CCOC(=O)c1nc(NNC(=O)c2ccc([N+](=O)[O-])cc2)sc1C	62.0
CCn1c(SCC(=O)Nc2ccc(-c3nc4ccc(C)cc4s3)cc2)nnc1-c1ccccc1	-174.7*
SMILES	aSyn UTR act
O=C(CN1C(=O)c2ccccc2S1(=O)=O)c1ccc(OC(F)F)cc1	86.4
O=[N+]([O-])c1ccc(N=Nc2ncc[nH]2)cc1	-95.6*
O=C(c1cc(Br)c(Br)s1)N1CCN(c2ccccn2)CC1	-65.5*
C=CCn1c(SCc2ccc(C#N)cc2)nnc1-c1cccc(OC)c1	58.3
CNC(=S)Nc1cccc(-c2cnc3ccccc3n2)c1	-143.8*
CCC(=O)Nc1ccc2oc(-c3cccnc3)nc2c1	-100.8*
Nc1ccc(C(=O)N/N=C2\CCCc3c2[nH]c2ccccc32)cc1	-73.5*
CCOCCCNC(=O)/C(C#N)=C/c1cc(Br)c(O)c(Br)c1	-68.6*
COc1ccccc1C(=O)NNC(=O)c1ccccc1F	-96.8*
COc1ccc(C2=NOC(CN3C(=O)c4ccccc4S3(=O)=O)C2)cc1 (configuration not stated)	-175.4*
Cc1ccc2nc(-c3ccc(S(=O)(=O)N4CCCCC4)cc3)cn2c1	-81.0*
COc1ccc2cc3cc(C(=O)N4CCCC(C)C4)oc3nc2c1 (configuration not stated)	-64.4*
CC1(c2ccccc2)CC(c2ccccc2)=Nc2ccccc2N1 (configuration not stated)	-104.1*
COc1ccc(OC(=O)c2cnn(-c3ccccc3)c2C)cc1	-222.5*
Cc1cc(C(=O)N/N=C/c2ccccc2)c(C)o1	-69.9*
Cc1ncc(CO)c(/C=N/N=C/c2ccccc2O)c1O	-88.7*
CC(C)C1COC(c2cccc3ccccc23)=N1 (configuration not stated)	-115.2*
COc1cccc(/C=N/Nc2cc(Cl)nc(C)n2)c1O	-100.1*
O=C(NCCc1ccccc1)C(=O)NCC1CCCO1 (configuration not stated)	-64.1*
C=CCn1cc(/C=N/Nc2nc3ccccc3[nH]2)c2ccccc21	-194.9*
Cc1ccc(N=Nc2[nH]c3ccccc3c2O)cc1	-79.9*
C/C(=N\NC(=O)c1c([N+](=O)[O-])c(C)nn1C)c1ccc(NC(=O)C2CCCC2)cc1	80.5
Cc1cccc(/C=C2/Sc3ccc(C(=O)NCCCN4CCOCC4)cc3NC2=O)c1	-68.8*
Cc1cc(C)cc(NC(=S)N=Nc2c(O)n(C)c3ccc(S(=O)(=O)N4CCOCC4)cc23)c1	63.4
Cc1ccc(C)n1-c1cccc(NC(=O)c2ccccc2)c1	-72.7*
SMILES	aSyn UTR act
O=[N+]([O-])c1ccc2oc(-c3ccccc3)nc2c1	-236.1*
CCOc1ccccc1-c1nc(-c2ccc(NC(=O)c3ccc(Br)o3)cc2)no1	-135.9*
O=C(N/N=C/c1ccc[nH]1)c1ccc2c(c1)OCO2	-92.9*
C=C(C)C1Cc2cc3ccc(=O)oc3cc2O1 (configuration not stated)	-65.1*
Cc1ccc(OC(=O)c2ccc(S(=O)(=O)N(C)C)cc2)c(-n2nc3ccccc3n2)c1	-194.8*
O=C1/C(=C/c2ccco2)CCC1C1CCCC1 (configuration not stated)	-65.7*
Cc1nc(C(=O)Nc2ccccc2)sc1C(=O)Nc1ccccc1	-166.2*
O=C(NNC1=C(C(=O)C(F)(F)F)CCC1)c1cccc(O)c1	-152.6*
Cc1ccc(-c2noc(COc3ccccc3C)n2)cc1	-86.4*
Cc1csc(NC(=O)CSc2ncc(-c3ccccc3)[nH]2)n1	-96.9*
CCc1ccc(NC(=S)Nc2cccc3cnccc23)cc1	-87.4*
COC(=O)c1cc2c(=O)c3ccccc3oc2nc1C	-172.5*
COc1ccc(-c2cc(=O)c3ccccc3[nH]2)cc1	-79.1*
ON=C1c2cc(OCCN3CCCCC3)ccc2-c2ccc(OCCN3CCCCC3)cc21	-188.8*
COc1cc(C(F)(F)F)ccc1C(=O)NCCc1ccco1	-162.9*
Nc1ccc(C(=O)N/N=C/c2cn(Cc3ccccc3F)c3ccccc23)cc1	72.4
CCOC(=O)c1cnc2cc(-c3ccc(Br)cc3)nn2c1C	-131.3*
